Source: ChEMBL document CHEMBL1157539, “Thousands of chemical starting points for antimalarial lead identification” (Nature, 2010)

Assays:
Plasmodium falciparum [1] = assay: GSK_TCMDC: Inhibition of Plasmodium falciparum 3D7 in whole red blood cells, using parasite LDH activity as an index of growth. Test compounds present at 2uM; format: functional
Plasmodium falciparum [2] = assay: GSK_TCMDC: Inhibition of Plasmodium falciparum Dd2 in whole red blood cells, using parasite LDH activity as an index of growth. Test compounds present at 2uM; format: functional

Structure (SMILES)	Inhibition (Plasmodium falciparum [1]) [%]	Inhibition (Plasmodium falciparum [2]) [%]
CC1CCN(Cc2c(O)ccc3c(CN4CCC(C)CC4)c(O)ccc23)CC1.Cl	100	86
Cc1c(Cc2ccc(C(C)C)cc2)cnc2nc(N)nc(N)c12	97	0
COc1ccc(OC)c(Cc2c(C)nc3nc(N)nc(N)c3c2C)c1.Cl	90	0
CC(C)c1ccc2c(c1)C(=O)c1ccc(C(=O)O)cc1S2(=O)=O	93	83
CN(C)S(=O)(=O)n1ncc2c3c(N)nc(N)nc3ccc21.Cl	96	0
CC(C)C(=O)Nc1c(F)cc(F)cc1CCc1ccc(O)cc1	90	91
COc1ccc(Cc2c(Cl)nc3nc(N)nc(N)c3c2C)c(OC)c1OC	98	0
Cc1nc2nc(N)nc(N)c2c(C)c1Cc1ccc([N+](=O)[O-])cc1.Cl	98	11
COc1cccc2c(O)c(CNC3CCCCC3)ccc12.Cl	100	98
COc1cc(Cc2cnc(N)nc2N)cc(OCCCCc2ccc([N+](=O)[O-])cc2)c1OC	88	4
Cc1[nH]c(C)c(-c2ccc(Oc3cccc(C(F)(F)F)c3)cc2)c(=O)c1Br	99	97
CN1CCN(c2ccc3[nH]c(-c4ccc5[nH]c(-c6ccc([N+](=O)[O-])c(N)c6)nc5c4)nc3c2)CC1	100	100
Cn1c(N)cc(-c2cccc(I)c2)c2c(=O)nc(N)nc1-2	89	75
CN(Cc1cnc2nc(N)nc(N)c2n1)c1ccc(C(=O)N[C@H](CCC(=O)OC(C)(C)C)C(=O)N[C@@H](CCC(=O)OC(C)(C)C)C(=O)OC(C)(C)C)cc1	85	1
